About 240 (0.13%) of roughly 190,000 compounds were called active. Rule as the data show it: active = inhibition above about 40%. The sample as a whole holds a higher share of actives than the screen did.
Biological target: Bcl-2-related protein A1 (Homo sapiens) (UniProt Q16548)
Experiment: Bfl-1/Bim complex disruptors – biochemical, multiplexed, bead-based flow cytometry, primary screen (AID 1008);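 also: 0% = wells without compound plus tracer and 100% = blocker peptide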
Details: Bim-Bfl-1 binding inhibition, at 10 µM, hits give high values

Sequence of Bcl-2-related protein A1 (Homo sapiens) (Q16548 whole entry, looked up): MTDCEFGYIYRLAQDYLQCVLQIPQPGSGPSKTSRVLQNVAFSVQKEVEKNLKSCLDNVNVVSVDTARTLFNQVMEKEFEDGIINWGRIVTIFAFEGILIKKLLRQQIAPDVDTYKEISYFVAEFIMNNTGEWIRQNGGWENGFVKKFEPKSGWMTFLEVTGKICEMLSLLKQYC

inhibition, inactive:
Cc1ccnc(NC(=O)c2ccco2)n1 -3%
CC1CCN(S(=O)(=O)c2ccc(S(=O)(=O)NCc3cccnc3)cc2)CC1 6%
O=C(CC1SC(=Nc2ccccc2)N(Cc2ccccn2)C1=O)Nc1cccc(Cl)c1 (stereo unspecified) 11%
CC(C)(C)NCCCOc1ccc(Cl)cc1C(C)(C)C -1%
CN(C)/N=C/c1cc(Cl)cc([N+](=O)[O-])c1O 0%
Cc1ccc(NC(=O)Cn2c(=O)n(CCC(=O)NC3CCN(Cc4ccccc4)CC3)c(=O)c3ccccc32)cc1 -9%
Cc1nonc1C1CCCN1Cc1nc(-c2ccc(F)cc2F)oc1C (stereo unspecified) -4%
Cc1ccc(/C=N/NC(=O)Cn2ccc(C(F)(F)F)n2)o1 -3%
S=c1ccc2ccccc2[nH]1 -4%
Cc1cc(Cl)c(S(=O)(=O)NCCC(=O)O)cc1OCC(N)=O -15%
COc1cc(NC(=S)NCCSc2ccc(C)cc2)cc(OC)c1 -1%
Cc1ccccc1NC(=O)CN1C(=O)N/C(=C\c2cccn2-c2cccc(C(=O)O)c2)C1=O -3%
O=C(c1cc(=O)c2ccccc2o1)N1CCN(c2ccccc2)CC1 0%
O=C(NCC1CCN(Cc2ccccc2Cl)CC1)Nc1cccc(Cl)c1 -6%
O=C(C1CCCO1)N1CCN(C(=S)NC2CC2)CC1 (stereo unspecified) -4%
Cc1csc(Nc2ccc(Cl)cc2)[n+]1-c1ccc(Cl)cc1 5%
COC(=O)c1cc2c(ccn2C)n1C -5%
O=S(=O)(c1ccc(-c2ccccc2)cc1)N1CCCC1 -7%
O=C(/C=C/c1ccc(Cl)cc1)N1CCN(c2ccccc2[N+](=O)[O-])CC1 2%
CCC(C)(C)NC(=O)CN(C(=O)C(=O)Nc1ccc2c(c1)OCCO2)C(C)(C)CC 3%
CCN(CC)S(=O)(=O)c1ccc(Cl)c(C(=O)NC(C)C(c2cccs2)N2CCCC2)c1 (stereo unspecified) -5%
COc1cccc(-n2c(=S)sc3c(=O)n(-c4ccccc4OC)c(SCC4OCCO4)nc32)c1 -3%
CCc1nnc(NS(=O)(=O)c2ccc(NC(=S)NC(=O)/C=C/c3cccs3)cc2)s1 1%
CC(=O)C1=C(C)NC2=C(C(=O)CC(C)(C)C2)C1C (stereo unspecified) -2%
COc1cc(OC)c(C(=O)OCC(=O)N2CC(=O)Nc3ccccc32)cc1OC -1%
Nc1nc(-c2sc3nc4c(cc3c2N)CCCC4)nc(N2CCOCC2)n1 -5%
CCOC(=O)CSC1=N/C(=C/c2ccc(-n3cncn3)cc2)C(=O)N1C(C)=O -5%
Cc1[nH]c2ccccc2c1SCC(=O)Nc1nccs1 -5%
Cn1c(=O)c([N+](=O)[O-])c(Oc2ccccc2)c2ccccc21 0%
Cc1ccc(SCCC(=O)NCc2ccccn2)cc1 4%
CCc1cccc(CC)c1NC(=S)NCc1ccc2[nH]c(C)cc2c1 -2%
Cn1cc(CN2CCC(C(O)CCc3ccccc3)CC2)c(-c2ccccc2F)n1 (stereo unspecified) -5%
COC(=O)c1cc2occc2n1Cc1nc(-c2ccccc2C)oc1C 0%
COc1cc(/C=N/NC(=S)Nc2cccnc2)cc(OC)c1O 7%
CCO[C@H]1OC(C(=O)N2CCOCC2)=C[C@@H](c2ccc3c(c2)OCO3)[C@@H]1CCCO -4%
Cc1cc(Cl)ccc1NC(=S)N1CCC(C(N)=O)(N2CCCCC2)CC1 0%
O=C(CCN1C(=O)c2ccccc2C1=O)C1=NN[C@@H]2C(=O)N(c3ccc(F)cc3)C(=O)[C@H]12 -9%
CO/N=C/CC(=O)c1ccc(OC)cc1 -2%
C/C(CC(=O)Nc1cccc(F)c1)=N\NC(=O)C(=O)NC1CCCCC1 0%
COc1ccc(S(=O)(=O)N2CCCCCC2)cc1C(=O)OCC(=O)Nc1cc(C)on1 -1%
COc1ccc(NC(=O)Nc2ccc3nc(C)c(C)nc3c2)cc1 -2%
O=C1C=CC(=O)N1c1ccc(N2CCCCC2)cc1 11%
COc1ccc(CNc2c(CO)cnc3c2cnn3C)cc1 -3%
COc1ccc(CC(=O)NCc2nnc(SCC(=O)Nc3ncc(C)s3)n2C)cc1 -5%
Clc1ccc(CSc2nnc(/C=C/c3ccccc3)o2)c(Cl)c1 -12%
CCN(CC)CCCNC(=O)c1ccc2c(=O)n(Cc3ccc4c(c3)OCO4)c(=S)[nH]c2c1 -5%
CCc1ccc(C(=O)OCC(=O)NCC(F)(F)F)cc1 -3%
CCOC(=O)c1sc(-c2cccc([N+](=O)[O-])c2)cc1N -1%
CC(OC(=O)c1ccccc1OCc1ccc(Cl)cc1)C(N)=O (stereo unspecified) -4%
Cc1cccc(C2c3[nH]c4ccccc4c3CCN2C(=O)c2cc(-c3cccn3C)n[nH]2)n1 (stereo unspecified) -4%
CC1(C)CC(=O)c2ccc(O)cc2O1 -4%
